# Shown are actives, neighbours in structure and some others; about 19% of the full set was active somewhere.
# KB-V1 MDR tox: kills drug-selected multidrug resistant KB-V1 cells; KB-V1 MDR cells viability, CellTiter-Glo, 72 h; Potency, µM (doses to about 46.1 µM), hits mostly cytotoxic; 3.4% of 400,000 active; AID 1347076; further: nearly all actives have a fitted effect of over 60% in size
#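 KB-V1, DMEM (no phenol red) + 10% FBS; cpd pin-transferred, titration series; 72 h, 37 degrees C; CellTiter-Glo, luminescence. Data normalized, curve-fit.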
# KB-3-1 cytotox: kills parental KB-3-1 adenocarcinoma cells | KB-3-1 viability, CellTiter-Glo ATP luminescence, 72 h | Potency, µM (top dose mostly 46.1 µM), most hits filed as cytotoxic | 1.4% of 400,000 active; further: nearly all actives have a fitted effect of over 60% in size
#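 Here the drug-naive KB-3-1 line serves as comparator for MDR sub-line selectivity; cells received compound titrations, 72 h at 37 °C, then CellTiter-Glo readout.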
# HT1080 IDH1KD tx: kills HT-1080 cells with IDH1 knockdown; HT-1080 IDH1 knockdown viability, ATP luminescence, 48 h; Potency, µM (highest dose often 46.1 µM), for the others: at the highest dose activity, negative = toxicity, most hits filed as cytotoxic; 2% of 360,000 active; AID 686971;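 further: 0% = DMSO wells and -100% = cell-free medium wells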
#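 Viability of IDH1-knockdown HT-1080 fibrosarcoma cells was assessed by CellTiter-Glo after 48 h at 37 °C with titrated compound; concentration-effect curves were classified by fit quality and response size.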
# TDP1 cell CPT: growth inhibition of DT40 Tdp1-/-;hTDP1 cells with camptothecin (screen for TDP1 inhibitors) | 12% of 420,000 active | Potency, µM (highest dose often 46.2 µM), for the others: at the highest dose activity change, negative = growth inhibition, actives largely listed as inhibitors | chicken DT40 Tdp1-/-;hTDP1 cells + 20 nM CPT, ATP luminescence, 48 h; further: nearly all actives have a fitted effect of over 55% in size
#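 Chicken DT40 Tdp1-/- cells stably complemented with human TDP1 were seeded at 400 cells/well in medium containing 20 nM camptothecin, exposed to pin-transferred compounds, and grown at 37 °C for at least 48 hr. Viability was read as ATP luminescence.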
# HT1080NT lethal: kills 2HG-producing HT-1080-NT fibrosarcoma cells. HT-1080-NT fibrosarcoma viability, CellTiter-Glo ATP luminescence, 48 h. Potency, µM (doses to about 46.1 µM), for the others: top-dose activity, negative = less viability, actives largely listed as cytotoxic. 1.6% of 360,000 active. AID 686970;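 further: NT is the 2HG producing partner of a matched IDH1 knockdown line; 0% = DMSO-treated cells and -100% = media-only wells without cells; nearly all actives have a fitted effect of over 55% in size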
#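 Viability of the 2HG-overproducing fibrosarcoma line after 48 hours of compound exposure at 37 degrees C was determined by luminescence with CellTiter-Glo, and concentration-effect curves were then fitted and categorized.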
# TDP1 cell noCPT: qHTS for Inhibitors of human tyrosyl-DNA phosphodiesterase 1 (TDP1): qHTS in cells in absence of CPT; 15% of 420,000 active; DT40 Tdp1-/- hTDP1 cells, no CPT, ATP luminescence, 48 h; Potency, µM (doses to about 46.2 µM), without a hit: top-dose activity change, negative = growth inhibition, hits mostly inhibitors; further: nearly all actives have a fitted effect of over 55% in size
#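 Compound effects on proliferation are scored in DT40 Tdp1-/-;hTDP1 cells in the absence of CPT. ATP levels (CellTiter-Glo luminescence) are recorded after a ≥48 hr, 37 °C incubation.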
# Active calls of the source: *; i = inactive; ? = inconclusive; . = not tested or not shown. The call rests on the fitted dose curve; in most records, active means well fitted curve in the direction sought with a large enough effect; inconclusive means small, poorly fitted or top-dose-only effect, or another doubt; inactive means no such curve, though single readings can be large; an effect the other way counts as inactive or inconclusive. Unless noted, on the % scale 0 is the no-effect control and ±100 the full control effect; potency means the concentration at half of the fitted maximal effect.
SMILES,KB-V1 MDR tox,KB-3-1 cytotox,HT1080 IDH1KD tx,TDP1 cell CPT,HT1080NT lethal,TDP1 cell noCPT
Cc1ccc(S(=O)(=O)N2CCCCC2)cc1NC(=O)CCOc1ccccc1,?,i,-1.8%,?,1.8%,?
Cc1ccc2nc(-c3c[nH]c4ccccc34)c(Nc3ccccc3)n2c1,i,i,.,16.4µM*,.,?
c1coc(CNc2nc[n+]3c4c2ncn4CC3)c1,.,.,20.0%,-21.0%,20.2%,-21.4%
CN1CCN(Cc2nc3ccccc3c(=O)n2Cc2nc(-c3ccc([N+](=O)[O-])cc3)cs2)CC1,?,?,20.6µM*,18.4µM*,20.6µM*,5.8µM*
CS(=O)(=O)Nc1ccc(C(=O)NCCSCc2ccccc2)cc1,i,i,-2.6%,-4.7%,-15.9%,-21.0%
COc1ccc(C2(CNC(=O)c3ccc(Br)o3)CCOCC2)cc1,i,i,8.8%,-28.0%,6.6%,?
CCN(CC)CCCNC(=O)c1sc2ncn(CC(=O)Nc3ccc(C)c(Cl)c3)c(=O)c2c1C,i,i,-25.3%,?,-15.2%,?
COc1ccc(CNC(=O)CSCc2cnn(-c3ccccc3)c2-n2cccc2)cc1,?,i,1.0%,-25.5%,-0.2%,23.1µM*
O=C(Oc1ccccc1)N1CCC2(CCCN(c3ccccn3)C2)CC1,.,.,.,-1.3%,.,?
Cc1cnc(NC(=O)Cc2ccccc2F)s1,i,i,-7.2%,7.31µM*,-24.9%,20.6µM*
COc1cccc(-c2ccc(NC(=O)C3CCCN(Cc4cnc(N(C)C)s4)C3)cc2)c1 (centres undefined),i,i,-18.0%,18.4µM*,-15.5%,23.1µM*
Cc1ccccc1N1CCN(CCCN2C(=O)CC(=C(c3ccccc3)c3ccccc3)C2=O)CC1,i,i,?,?,-25.3%,23.1µM*
Cc1cccc(CCNC(=O)c2ccc3c(c2)nc2n3CCCCC2)c1,i,i,.,20.6µM*,.,?
C[C@H](NC[C@H](O)CP(=O)(O)Cc1ccccc1)c1ccc(Cl)c(Cl)c1,.,.,.,-2.4%,.,-12.9%
CCOCC(=O)NC1CCc2cc(OC(=O)COCC)c(OC)c(OC)c2-c2ccc(SC)c(=O)cc21 (centres undefined),16.4µM*,0.0092µM*,0.146µM*,0.0231µM*,0.0731µM*,0.146µM*
COc1ccc(Cl)cc1NC(=O)COC(=O)CCNS(=O)(=O)c1cccs1,?,i,8.6%,21.8%,8.3%,-17.3%
CN1CCN(c2ccc([N+](=O)[O-])cc2C(=O)c2ccccc2)CC1,?,?,-13.3%,?,-2.6%,?
COc1ccc(-n2cc(C(=O)NC(C)c3ccccc3)c3ccccc3c2=O)cc1 (centres undefined),.,.,.,18.4µM*,.,?
CN(C(=O)COC(=O)c1ccc(Cl)nc1)C1CCS(=O)(=O)C1 (centres undefined),i,i,-2.4%,-3.9%,-1.4%,-12.6%
Cc1cccc(Nc2nc(N)c([N+](=O)[O-])c(NCc3ccco3)n2)c1,7.31µM*,?,?,-9.1%,?,?
Cc1ccc(C)c(NC(=O)CN(Cc2ccccc2)S(=O)(=O)c2ccc3nc(C)sc3c2)c1,i,i,.,?,.,?
CC1CC(C)CN(C(=O)c2cccc(S(=O)(=O)N(C)c3ccccc3)c2)C1 (centres undefined),?,?,-8.9%,8.2µM*,?,5.8µM*
Cc1ccc(C(=O)Nc2c(C(=O)NCc3ccc(Cl)cc3)sc3nc(C)cc(C)c23)cc1,.,.,.,9.2µM*,.,13µM*
COc1cccc(NC(=O)CN(C)C(=O)c2cn(-c3ccccc3)nc2-c2cccnc2)c1,?,i,0.1%,?,0.0%,?
COc1cccc(NC(=O)c2cncs2)c1,i,i,-2.2%,-6.9%,-0.7%,4.0%

# Screening results as filed in PubChem BioAssay.
